Active and inactive are the calls of the source.
What was measured:
[1] = small molecules captured by biotinylated probe aFSTL3 – biochemical, small-molecule microarray, fluorescence 635/667, stem cell growth factor project, primary screen (AID 1064); details: higher = more signal;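 further: measures binding of the biotinylated anti-FSTL3 antibody to printed compounds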
[2] = binders from COS7 lysate, DM2A8 probe, primary screen, torsin A project, cell lysate, small-molecule microarray, fluorescence 635/667 (AID 1065); details: higher = more signal, COS7 lysate expressing mutant human TOR1A
[3] = small molecules captured by biotinylated probe aFGF2 – biochemical, small-molecule microarray, fluorescence 635/667, stem cell growth factor project, primary screen (AID 1067); details: higher = more signal;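 further: measures binding of biotinylated aFGF2 protein to printed compounds on slides; z-score merges feature fluorescence and signal-to-noise across triplicate slides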
[4] = small molecules captured by biotinylated probe aFGF10 – biochemical, small-molecule microarray, fluorescence 635/667, stem cell growth factor project, primary screen (AID 1071); details: higher = more signal;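 further: score merges 667 nm spot intensity and signal to noise from triplicate slides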
[5] = molecular target: Neurogenic locus notch homolog protein 2 (Homo sapiens) (UniProt Q04721); assay: small molecules binding Notch2 protein – biochemical, small-molecule microarray, 635 nm fluorescence, stem cell growth factors, primary screen (AID 1073); details: higher = more signal
Chain of Neurogenic locus notch homolog protein 2 (Homo sapiens) (Q04721 whole entry, looked up, canonical isoform): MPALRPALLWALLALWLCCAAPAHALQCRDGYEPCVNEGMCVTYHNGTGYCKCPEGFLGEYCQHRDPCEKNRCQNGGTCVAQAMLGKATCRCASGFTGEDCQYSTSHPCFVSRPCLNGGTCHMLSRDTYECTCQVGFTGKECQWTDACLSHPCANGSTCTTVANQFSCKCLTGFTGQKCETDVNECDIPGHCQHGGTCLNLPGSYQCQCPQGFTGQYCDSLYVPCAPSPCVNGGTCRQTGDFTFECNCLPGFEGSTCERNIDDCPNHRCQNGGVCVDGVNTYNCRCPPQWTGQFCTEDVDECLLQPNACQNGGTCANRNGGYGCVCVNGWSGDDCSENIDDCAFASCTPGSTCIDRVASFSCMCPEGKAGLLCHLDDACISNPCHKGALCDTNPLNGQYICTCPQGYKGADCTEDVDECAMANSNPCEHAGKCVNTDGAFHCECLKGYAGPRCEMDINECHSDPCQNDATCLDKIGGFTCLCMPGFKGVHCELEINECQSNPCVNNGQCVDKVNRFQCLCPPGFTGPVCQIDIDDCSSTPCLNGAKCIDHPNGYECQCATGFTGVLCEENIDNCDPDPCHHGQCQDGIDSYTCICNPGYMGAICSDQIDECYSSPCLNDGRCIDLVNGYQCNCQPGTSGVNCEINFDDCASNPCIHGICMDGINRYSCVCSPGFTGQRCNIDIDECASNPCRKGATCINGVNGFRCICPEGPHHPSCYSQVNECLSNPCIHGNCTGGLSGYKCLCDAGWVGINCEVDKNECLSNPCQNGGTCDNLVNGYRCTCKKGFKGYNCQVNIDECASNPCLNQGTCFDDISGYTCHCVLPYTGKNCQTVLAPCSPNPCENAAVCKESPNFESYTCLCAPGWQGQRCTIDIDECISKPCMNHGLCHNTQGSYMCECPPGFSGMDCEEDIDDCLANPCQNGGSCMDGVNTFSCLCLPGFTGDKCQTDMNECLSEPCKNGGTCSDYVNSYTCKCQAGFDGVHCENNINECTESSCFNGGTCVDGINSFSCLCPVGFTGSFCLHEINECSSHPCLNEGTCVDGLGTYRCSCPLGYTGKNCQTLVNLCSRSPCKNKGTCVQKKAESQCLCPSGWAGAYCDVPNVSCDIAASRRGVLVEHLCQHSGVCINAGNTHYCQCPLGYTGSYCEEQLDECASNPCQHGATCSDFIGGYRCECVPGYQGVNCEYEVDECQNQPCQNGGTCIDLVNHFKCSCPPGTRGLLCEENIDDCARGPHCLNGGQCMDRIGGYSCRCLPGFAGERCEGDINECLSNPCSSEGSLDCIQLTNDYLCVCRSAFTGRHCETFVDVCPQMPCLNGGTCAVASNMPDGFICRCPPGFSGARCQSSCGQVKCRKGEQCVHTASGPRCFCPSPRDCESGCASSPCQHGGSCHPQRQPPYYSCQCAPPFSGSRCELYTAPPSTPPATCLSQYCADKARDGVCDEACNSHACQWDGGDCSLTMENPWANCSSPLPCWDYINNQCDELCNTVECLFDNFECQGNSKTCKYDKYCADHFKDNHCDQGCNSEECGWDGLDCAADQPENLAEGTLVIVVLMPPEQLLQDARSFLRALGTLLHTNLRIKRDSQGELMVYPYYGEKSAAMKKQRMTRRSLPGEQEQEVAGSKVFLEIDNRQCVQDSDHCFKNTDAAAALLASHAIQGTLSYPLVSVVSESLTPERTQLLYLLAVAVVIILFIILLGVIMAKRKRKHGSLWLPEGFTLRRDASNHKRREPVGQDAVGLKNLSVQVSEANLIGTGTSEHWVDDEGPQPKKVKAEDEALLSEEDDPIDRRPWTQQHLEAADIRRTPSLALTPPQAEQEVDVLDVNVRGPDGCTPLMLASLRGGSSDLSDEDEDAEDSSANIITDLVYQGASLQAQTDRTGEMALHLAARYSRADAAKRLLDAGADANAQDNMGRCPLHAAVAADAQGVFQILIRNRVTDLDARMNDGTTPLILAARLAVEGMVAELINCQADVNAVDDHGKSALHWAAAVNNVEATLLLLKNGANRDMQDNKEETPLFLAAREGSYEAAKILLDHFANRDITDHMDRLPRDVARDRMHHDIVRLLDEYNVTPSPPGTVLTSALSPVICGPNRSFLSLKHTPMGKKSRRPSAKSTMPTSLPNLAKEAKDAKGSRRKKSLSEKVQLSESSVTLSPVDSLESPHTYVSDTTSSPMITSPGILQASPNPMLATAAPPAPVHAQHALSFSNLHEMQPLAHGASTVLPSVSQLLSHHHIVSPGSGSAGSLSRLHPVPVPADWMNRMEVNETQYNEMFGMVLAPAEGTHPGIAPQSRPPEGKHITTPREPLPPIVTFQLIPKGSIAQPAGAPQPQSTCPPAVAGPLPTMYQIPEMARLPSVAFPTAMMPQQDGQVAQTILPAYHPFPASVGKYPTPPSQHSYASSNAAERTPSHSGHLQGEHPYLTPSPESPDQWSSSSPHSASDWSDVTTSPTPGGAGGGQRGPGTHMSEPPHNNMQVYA

[6] = molecular target: Pro-neuregulin-1, membrane-bound isoform (Homo sapiens) (UniProt Q02297); assay: small molecules binding neuregulin-1 protein – biochemical, small-molecule microarray, fluorescence 635/667, psychiatric disease protein project, primary screen (AID 1075); details: NRG1 binding, 635 nm fluorescence, higher = more signal;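 further: score combines 667 nm spot fluorescence with signal to noise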
Chain of Pro-neuregulin-1, membrane-bound isoform (Homo sapiens) (Q02297 whole entry, looked up, the tested form may be a part, canonical isoform): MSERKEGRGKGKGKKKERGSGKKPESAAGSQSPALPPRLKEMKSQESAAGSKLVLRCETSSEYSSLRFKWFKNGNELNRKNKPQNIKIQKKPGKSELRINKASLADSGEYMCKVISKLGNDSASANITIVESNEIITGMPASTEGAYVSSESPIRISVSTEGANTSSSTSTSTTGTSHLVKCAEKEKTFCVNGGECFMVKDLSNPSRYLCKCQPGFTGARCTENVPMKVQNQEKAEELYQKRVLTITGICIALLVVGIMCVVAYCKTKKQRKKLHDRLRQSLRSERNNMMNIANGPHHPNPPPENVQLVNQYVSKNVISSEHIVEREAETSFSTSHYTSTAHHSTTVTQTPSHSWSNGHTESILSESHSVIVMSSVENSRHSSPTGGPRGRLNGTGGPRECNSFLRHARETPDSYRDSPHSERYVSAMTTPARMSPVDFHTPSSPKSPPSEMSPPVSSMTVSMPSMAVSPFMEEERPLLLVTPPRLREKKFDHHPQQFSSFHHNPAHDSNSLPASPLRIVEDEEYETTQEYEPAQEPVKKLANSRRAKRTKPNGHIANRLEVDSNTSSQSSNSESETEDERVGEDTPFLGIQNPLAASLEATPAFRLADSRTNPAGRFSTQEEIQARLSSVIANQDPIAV

[7] = tested on: Neuregulin-1 EGF-like domain; assay: small molecules binding NRG1 EGF domain – biochemical, small-molecule microarray, 635 nm fluorescence, primary screen (AID 1081); details: higher = more signal;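 further: binding of the protein to compounds printed on small-molecule microarray slides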
[8] = FRG1 expression reporter modulators in myotubes – cell-based, C2C12 myotubes, firefly/Renilla luciferase, luminescence, FRG1 inhibition for FSHD, primary screen (AID 1084); details: FRG1 promoter luciferase, higher = more signal, called active from +8 up or from −8 down
[9] = small molecules captured by biotinylated probe aFST – biochemical, small-molecule microarray, fluorescence 635/667, stem cell growth factor project, primary screen (AID 1086); details: higher = more signal;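 further: score merges 667 nm fluorescence with signal-to-noise of each printed compound spot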
[10] = binders of probe aHhip on microarray, primary screen, stem cell growth factor project, biochemical, small-molecule microarray, fluorescence 635/667 (AID 1087); details: higher = more signal;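 further: score merges spot fluorescence at 667nm with spot signal to noise ratio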

| SMILES | composite z-score [1] | composite z-score [2] | composite z-score [3] | composite z-score [4] | composite z-score [5] | composite z-score [6] | composite z-score [7] | z-score [8] | composite z-score [9] | composite z-score [10] |
| --- | --- | --- | --- | --- | --- | --- | --- | --- | --- | --- |
| CC(C)OC(=O)CC(=O)CC(O)c1ccc([N+](=O)[O-])cc1 (stereo not given) | 0.231 | 0.219 | 0.0033 | 0.307 | 0.795 | 0.0916 | 0.438 | 0.719 (inactive) | 0.0731 | -0.123 |
| COCC(=C=CC[C@@H](O)c1ccc(OCCO)cc1)CCO | -0.394 | 1.19 | -0.0861 | 0.115 | -0.0206 | 1.45 | 0.745 | 1.67 (inactive) | 0.17 | -0.249 |
| CO[C@H]1O[C@H](CO)[C@@H](OC(=O)Nc2ccc(C#N)cc2)[C@@H]2OC(=O)[C@H](Cc3cccc(Br)c3)C/C=C/C[C@@H](Cc3cccc(Br)c3)C(=O)O[C@@H]12 | -0.381 | -0.0617 | -0.0181 | 0.503 | 0.626 | 0.514 | 0.3 | -0.362 (inactive) | 0.572 | 0.195 |
| C[C@]1(C(=O)NCCN2CCOCC2)c2ccccc2C(=O)N(Cc2cc(F)cc(C(F)(F)F)c2)[C@H]1c1ccc(CO)cc1 | 0.0545 | 0.933 | -0.141 | -0.762 | -0.387 | 1.06 | 1.47 | -1.54 (inactive) | 1.16 | -0.0994 |
| O=C1c2ccccc2[C@](Cc2ccccc2I)(C(=O)NC2CC2)[C@H](c2ccc(CO)cc2)N1Cc1ccccc1C(F)(F)F | -0.0446 | 0.338 | -0.0878 | 0.433 | -0.229 | 1.74 | 1.26 | -2.07 (inactive) | 0.11 | -0.0726 |
| CC(C)N1CC=CC23O[C@@H]4/C=C\CCCOC(=O)C4[C@H]2C(=O)N(CCCCCCO)[C@@H]3C1=O (stereo not given in full) | 0.59 | 0.525 | -0.0924 | 0.716 | -0.602 | 2.01 | 1.03 | 0.163 (inactive) | -0.302 | 0.139 |
| [N-]=[N+]=Nc1ccccc1C[C@]1(C(=O)O)N=C(c2ccc(OCCCO)cc2)O[C@H]1c1ccccc1 | 0.0867 | 0.444 | -0.0785 | 0.743 | 0.448 | 1.94 | 1.21 | -1.4 (inactive) | 0.834 | -0.199 |
| C=C(C(=O)CC[C@@H](OC(=O)c1ccccc1-c1ccccc1C(=O)O)c1ccccc1OCCO)C(C)C | -0.248 | 0.95 | -0.113 | 0.858 | 0.493 | 0.0729 | 0.838 | 0.16 (inactive) | 0.111 | 0.233 |
| Cc1cccc([C@H]2C[C@H]3C(I)=C[C@@H]2C(=O)[C@]32CO2)c1 | 0.165 | 0.0974 | -0.128 | -0.152 | -0.714 | -0.507 | -0.38 | 2.56 (inactive) | -0.0256 | -0.236 |
| CCOC(=O)C[C@H]1[C@H](OC(=O)c2ccc(C(=O)c3ccccc3)cc2)[C@@H](NC(=O)CC(C)C)c2cc(OCCCO)ccc2N1C(=O)Cc1ccc(OC)cc1 | 0.134 | 0.819 | -0.105 | 0.209 | 0.342 | 0.517 | 0.2 | -1.69 (inactive) | 0.51 | -0.0074 |
| COc1cc2c(cc1OC)CN(C(=O)[C@@H]1[C@H]3C(=O)O[C@H](c4ccccc4)[C@H](c4ccccc4)N3[C@H](c3ccc(O)cc3)[C@@]13C(=O)Nc1ccc(C#CCCO)cc13)CC2 | -0.281 | 0.0865 | -0.0962 | 0.658 | 0.711 | 1.39 | 1.17 | -0.101 (inactive) | 0.628 | -0.201 |
| CN1C(=O)[C@@]2(Cc3ccccc3)N=C(c3ccc(OCCCO)cc3)O[C@H]2c2ccccc21 | 0.331 | 0.295 | 0.0175 | 0.261 | 0.921 | 0.501 | 1.21 | -2.02 (inactive) | 0.511 | -0.156 |
| C=C(CCCC)C(=O)CC[C@H](OC(=O)c1ccccc1-c1ccccc1C(=O)O)c1ccccc1OCCO | -0.0134 | 0.814 | -0.149 | 0.76 | -0.331 | 1.06 | 1.07 | -1.42 (inactive) | -0.214 | -0.249 |
| CCCNC(=O)[C@@]1(Sc2ccc(C)cc2)CC(=O)N(C(C)C)[C@@H]1c1ccc(CO)cc1I | 1.2 | 0.0023 | -0.104 | -0.77 | -1.06 | 1.98 | -0.0039 | -0.733 (inactive) | -0.433 | -0.0994 |
